Measurements from PubChem BioAssay.
Calls of active or inactive are those of the source.

Test: A549 lung cancer cell viability effects, profiling panel, resazurin fluorescence, 24 h, PK04 Diversity Set (AID 1171); further: test concentration not given here
Conditions: higher = more signal, called active from +8 up or from −8 down

Row | SMILES | z-score
1 | CCCCC(=C=CC[C@@H](O)c1cccc(OCCO)c1)CCO | 1.06 (inactive)
2 | C=CCOC(=O)[C@@H]1[C@H]2C(=O)O[C@H](c3ccccc3)[C@H](c3ccccc3)N2[C@H](c2ccc(OCCOC(=O)[C@H]3C[C@H]4C(=O)NCC(=O)N4[C@H]3c3ccc(O)cc3)cc2)[C@@]12C(=O)Nc1ccc(I)cc12 | 1.1 (inactive)
3 | CN1C=C(C(=O)OCCS(C)(=O)=O)C(C(=O)OCCS(C)(=O)=O)=CC(CCCO)=CC1c1ccc(CN2CCCC2)cc1 (stereo unspecified) | 0.0251 (inactive)
4 | COCCOC(=O)N1C(=O)[C@@]2(c3cc(C#CC4(O)CCCCCC4)ccc31)[C@H](C(=O)N1CCc3cc(OC)c(OC)cc3C1)[C@H]1C(=O)O[C@H](c3ccccc3)[C@H](c3ccccc3)N1[C@@H]2c1ccc(O)cc1 | -0.311 (inactive)
5 | O=C1O[C@@H](c2ccccc2)[C@@H](c2ccccc2)N2[C@@H](c3ccc(OCCO)cc3)[C@]3(C(=O)Nc4ccc(C#CCCO)cc43)[C@@H](C(=O)Nc3nc4ccccc4s3)[C@H]12 | 1.58 (inactive)
6 | COCCCNC(=O)[C@@H]1c2ccccc2C(=O)N(C2CCCCC2)[C@H]1c1ccc(CO)cc1 | 1.19 (inactive)
7 | C=CC[C@]1(C(=O)NCc2ccccc2)COC(c2ccc(OCCCO)cc2)=N1 | -0.256 (inactive)
8 | CN(C)CCCNC(=O)[C@@]1(Cc2ccccc2I)c2ccccc2C(=O)N(Cc2ccccc2)[C@H]1c1ccc(CO)cc1 | -3.32 (inactive)
9 | COc1cccc(OC)c1C(=O)O[C@H]1[C@@H]2OC(=O)[C@H](Cc3cccc(Br)c3)C/C=C/C[C@@H](Cc3cccc(Br)c3)C(=O)O[C@H]2[C@@H](OC)O[C@@H]1CO | -0.952 (inactive)
10 | [N-]=[N+]=NCc1ccccc1C[C@]1(C(=O)NCc2ccccc2)N=C(c2ccc(OCCCO)cc2)O[C@H]1c1ccccc1CN=[N+]=[N-] | -1.09 (inactive)
11 | COCCOC(=O)N1C(=O)[C@@]2(c3cc(C#Cc4ccc(OC)cc4)ccc31)[C@H](c1ccc(OCCO)cc1)N1[C@H](c3ccccc3)[C@H](c3ccccc3)OC(=O)[C@H]1[C@@H]2C(=O)N1CCCCCCC1 | -0.436 (inactive)
12 | Cc1ccc(S[C@]2(C(=O)NC3CC3)CC(=O)N(Cc3cc(C(F)(F)F)cc(C(F)(F)F)c3)[C@@H]2c2ccc(CO)cc2I)cc1 | 0.851 (inactive)
13 | CC1(C)OC[C@@]23C=C(Br)[C@@H](C[C@H]12)[C@@]1(CO1)C3=O | -0.843 (inactive)
14 | CCOC(=O)C1=CC[C@@H](c2ccccc2)N(S(=O)(=O)c2ccc(C)cc2)[C@H]1C#N | 0.172 (inactive)
15 | COc1ccccc1CN1C(=O)c2ccccc2[C@](Cc2ccccc2I)(C(=O)NCCCN(C)C)[C@@H]1c1ccc(CO)cc1 | -7.15 (inactive)
16 | CCCC=C(CCC)[C@@H](NC(=O)c1ccco1)c1ccc(C(=O)OC)cc1 | 6.91 (inactive)
17 | CC(C)(C)OC(=O)CC[C@]1(C(N)=O)N=C(c2ccc(OCCCO)cc2)O[C@H]1c1ccccc1CN=[N+]=[N-] | 0.316 (inactive)
18 | COc1ccc(NN2C(C(O)c3cc(C(F)(F)F)cc(C(F)(F)F)c3)C=CC3C(=O)N(C4CCCCC4)C(=O)C32)cc1 (stereo unspecified) | -0.35 (inactive)

Row | SMILES | z-score
19 | COc1ccc(CCNC(=O)[C@@]2(C)c3ccccc3C(=O)N(Cc3cc(C(F)(F)F)cc(C(F)(F)F)c3)[C@H]2c2ccc(CO)cc2)cc1 | 0.616 (inactive)
20 | CC(C)C(=C=CC[C@@H](O)c1ccc(OCCO)cc1)CCO | 1.22 (inactive)
21 | C=CCC(OC(C)=O)[C@@H]1[C@@H](N(Cc2cc3ccccc3o2)C(=O)c2ccc(-c3ccccc3)cc2)c2cc(OCCCO)ccc2N1C(=O)c1ccc2ccccc2n1 (stereo partly specified) | 0.967 (inactive)
22 | CC(C)c1ccc(NN2C(C(O)C(C)C)C=CC3C(=O)N(c4ccccc4)C(=O)C32)cc1 (stereo unspecified) | -1.28 (inactive)
23 | CCCC[C@H]1OB(O)C[C@H]2C1=C(COC)C[C@H]1C(=O)C=CC(=O)[C@H]12 | -0.347 (inactive)
24 | COc1ccc([Si](C)(C)[C@H]2[C@H](CCn3cc([C@H](O)c4ccccc4)nn3)O[C@@]3(C(=O)N(c4ccccc4)c4ccccc43)[C@@H]2C)cc1 | -0.853 (inactive)
25 | N#Cc1ccc(C(O)C2C=CC3C(=O)NC(=O)C3N2Nc2ccccn2)cc1 (stereo unspecified) | -1.36 (inactive)
26 | O=C1C2C=CC(C(O)c3cccs3)N(Nc3ccccc3)C2C(=O)N1c1ccccc1 (stereo unspecified) | -0.919 (inactive)
27 | CC(C)=CCN(C(=O)C#Cc1ccccc1)[C@H](CO)c1ccccc1 | -2.45 (inactive)
28 | CCCC[C@@H]1C[C@H]1[C@@H](NC(=O)Cc1ccccc1)c1ccc(Cl)cc1 | 3.48 (inactive)
29 | O=C1C2C=CC(C(O)c3ccc([N+](=O)[O-])cc3)N(Nc3ccccc3)C2C(=O)N1c1ccccc1 (stereo unspecified) | -0.0448 (inactive)
30 | O=C1C2C=CC(C(O)C(c3ccccc3)c3ccccc3)N(Nc3ccccc3)C2C(=O)N1c1ccccc1 (stereo unspecified) | -0.876 (inactive)
31 | CC(C)CNC(=O)[C@@]1(C)c2ccccc2C(=O)N(Cc2cc(F)cc(C(F)(F)F)c2)[C@H]1c1ccc(CO)cc1 | 0.906 (inactive)
32 | Cc1c(NC(=O)/C(C#N)=C/c2ccc(Cl)cc2)c(=O)n(-c2ccccc2)n1C | -0.354 (inactive)
33 | CN1C(=O)[C@]2(CCS(=O)(=O)c3ccccc3)N=C(c3ccc(OCCCO)cc3)O[C@@H]2c2ccccc21 | -0.015 (inactive)
34 | COc1cccc(C[C@H]2C[C@@H](CO[Si](C(C)C)(C(C)C)C(C)C)N3C(=O)[C@@]4(C(C)=O)O[C@@]23[C@@H]2C(=O)N(C)C(=O)[C@@H]24)c1 | 0.712 (inactive)
35 | CC(=O)n1cc(C(O)C2C=CC3C(=O)N(c4ccccc4)C(=O)C3N2Nc2ccccc2F)c2ccccc21 (stereo unspecified) | 0.423 (inactive)
36 | CC=CC(O)C1C=CC2C(=O)N(C)C(=O)C2N1NC(=O)OC(C)(C)C (stereo unspecified) | -0.383 (inactive)
